# Compound activity: PubChem BioAssay, several laboratories
# HIV RNase H inh-1: HIV-1 RT RNase H inhibitors, primary screen, biochemical, fluorescence; RT-RNase H RNA/DNA duplex cleavage; AID 565, 2006; inhibition, % at 10 µM; Gag-Pol polyprotein (Human immunodeficiency virus type 1 group M subtype B (isolate …; 65,000 compounds, 1.9% hits; in the data active = inhibition above about 50%
# RmlCD inh mix: RmlC and RmlD coupled enzyme inhibitors, primary screen, biochemical, 384-well, compound mixtures, retest; RmlC/RmlD coupled enzyme inhibition, 384-well mixture HTS; inhibition, % at 5.5 µM; 110,000 compounds, 0.39% hits; AID 1532, 2009; in the data active = inhibition above about 30%, passing the limit was not always enough; inconclusive = no clear call, values can overlap the other calls
# HIV RNase H inh-2: HIV-1 RT RNase H inhibitors, retest, confirmation, biochemical | shares compounds with HIV RNase H inh-1 | Recombinant RT RNase H, fluorescent RNA/DNA duplex cleavage | inhibition, % at 10 µM | 1,000 compounds, 39% hits | AID 651, 2007; in the data active = inhibition above about 48%; inconclusive = no clear call, values can overlap the other calls
# The depositor's hits bear a star; u = inconclusive; x = no result given. The full list was thinned out, with hits kept by preference.
SMILES,HIV RNase H inh-1,RmlCD inh mix,HIV RNase H inh-2
CCCSc1cc(N2CCOCC2)nc(-c2ccccc2Cl)n1,x,9,x
CN1CCN(C(=O)c2sc(=S)n(-c3ccccc3)c2N)CC1,95*,-3,59*
Cc1cc(C)cc(NC(=O)C2CCCN(c3nc(C)cc(C)n3)C2)c1 (stereo unspecified),70*,-20,44
COc1ccc(N2CCN(CC(O)COc3ccc4c(c3)CCC4)CC2)cc1 (stereo unspecified),x,14,x
O=C(NCc1ccccc1)c1cc(-c2cccc(O)c2)on1,-5,5,x
CCOc1ccc(NS(=O)(=O)c2ccc(NS(=O)(=O)c3ccccc3)cc2)cc1,x,6,x
CCOC(=O)c1c(NC(=O)c2cc(C3CC3)on2)sc(C(C)=O)c1C,68*,x,51
S=C(c1ccc(-c2cccc(Cl)c2)o1)N1CCOCC1,85*,-22,1
CCn1c(Cc2ccccc2)nnc1SCC(=O)NC1CC1,x,-16,x
CNC(=O)c1cc2c(=O)n3cccc(C)c3nc2n1C,-17,x,x
CC(C)c1nnc(NC(=O)c2c(O)c3cccc4c3n(c2=O)CCC4)s1,77*,x,73*
c1coc(-c2nnc3sc(C4CCCCC4)nn23)c1,75*,-6,u
O=c1c2cc(N3CCOCC3)ccc2[nH]c(=S)n1Cc1cccc(Cl)c1,x,-21,x
CCc1nnc(NC(=O)CSc2nc(-c3ccc(OC)cc3)ns2)s1,30,8,x
CCOc1cc(C2c3c(oc4cc(C)c(Cl)cc4c3=O)C(=O)N2Cc2ccco2)ccc1O (stereo unspecified),61*,6,58*
Cc1nn(Cc2ccc(Cl)cc2)c(C)c1NC(=O)c1cc(-c2ccco2)on1,-43,x,x
Cc1coc2c(C)c3oc(=O)c4c(c3cc12)CCCC4,-7,-61,x
Cc1cc2nc3n(c2cc1C)CC1CC(C(=O)NCC2CC2)N(C)C31 (stereo unspecified),x,4,x
O=C(Cn1cc(C(=O)c2cccs2)c2ccccc21)NCc1ccc2c(c1)OCO2,-7,6,x
Nc1c(C(=O)Nc2ccc(F)cc2)sc2nc(-c3ccco3)ccc12,89*,14,40
O=C(C1CCN(S(=O)(=O)c2cccc3cccnc23)CC1)N1CCN(c2ccc(Cl)cc2)CC1,-39,5,x
CCCC[n+]1cc(/N=C(\[O-])OC)on1,84*,-4,8
CCCC(=O)Nc1cc(OC)c(NC(=O)NC2CCCCC2)cc1OC,53*,-8,8
C=CCOc1cccc(C2c3c(oc4ccc(F)cc4c3=O)C(=O)N2CCCN2CCOCC2)c1 (stereo unspecified),0,-11,x
COc1cc(/C=N/n2nnnc2N)ccc1O,8,-40,x
SMILES,HIV RNase H inh-1,RmlCD inh mix,HIV RNase H inh-2
CCc1ccc(NSc2ccccc2[N+](=O)[O-])cc1,x,8,x
COc1cc(-c2nnc3sc(-c4ccccn4)nn23)cc(OC)c1OC,9,x,x
C=CCn1c(SCc2ccc(C#N)cc2)nnc1-c1ccc(C)cc1,x,9,x
Nc1ccc2nn(-c3cccc4ccccc34)nc2c1,11,-180,x
COc1ccc(C2SCC(=O)Nc3c2c(=O)[nH]n3C2CCCCCC2)cc1 (stereo unspecified),-1,25,x
Cc1nc(CSc2nnc3scc(-c4ccc(Cl)cc4)n23)cs1,-81,3,x
O=C(NCCCc1ccccc1)c1cnc2n(c1=O)CCS2,72*,14,32
CC(C)(C)C1=Nn2c(nnc2-c2n[nH]c3c2CCC3)SC1,53*,-11,35
CCCc1cc(=O)[nH]c(/N=C(/NC(=O)c2ccccc2)Nc2ccc3c(c2)OCCO3)n1,61*,9,48
CCC1C(=O)Nc2nc(-c3ccccc3)c(-c3ccccc3)n2N=C1C (stereo unspecified),x,5,x
CCn1c(CSc2nc3ccccc3s2)nnc1SCC(=O)c1ccc(O)c(O)c1,x,-6,x
COc1ccc(-c2cc(C(F)(F)F)c3c(=O)n(-c4ccccc4)[nH]c3n2)cc1,x,14,x
COc1ccc(-c2ccc3oc(-c4ccc(OC)cc4)c(C#CCCO)c3c2)cc1,x,-182,x
Cc1ccc(S(=O)(=O)NCCCOC(=O)Nc2ccncc2)cc1,-2,6,x
COCCOC(=O)c1c(N)n(Cc2ccccc2)c2nc3ccccc3nc12,6,54,x
CC1CC(C)CN(S(=O)(=O)c2ccc(C(=O)Nc3nnc(-c4cccs4)o3)cc2)C1 (stereo unspecified),74*,x,u
CCOc1ccc(Nc2oc(-c3ccco3)nc2C#N)cc1,-8,-15,x
C[C@H](NC(=O)c1[nH]cnc1C(=O)Nc1ccc(CNC(=O)OC(C)(C)C)cc1)C(=O)OC(C)(C)C,x,-14,x
S=C(c1ccc(-c2ccccc2Cl)o1)N1CCOCC1,95*,-17,51*
CSc1nnc(-c2ccco2)c(-c2ccco2)n1,77*,8,43
Cc1sc2nc(SCC(=O)NCc3ccco3)n(CCc3ccccc3)c(=O)c2c1C,82*,9,59*
CCOC(=O)c1c(-c2ccccc2)csc1NC(=O)c1ccc(N2C(=O)CCC2=O)cc1,x,20,x
COc1cccc(/C=N/NC(=O)C(=O)NCc2ccco2)c1O,x,-1,x
C=CCOC(=O)COc1ccc2c(C)c(CC)c(=O)oc2c1,-13,10,x
COc1ccc(N2C(=O)C3CCCN3C2c2ccc(C)o2)cc1 (stereo unspecified),x,-9,x
SMILES,HIV RNase H inh-1,RmlCD inh mix,HIV RNase H inh-2
CCc1c(C)sc(NC(=O)c2cc(C)no2)c1C#N,60*,-6,12
O=C(CSc1ncn[nH]1)c1ccccc1,70*,5,67*
COCCCn1c(-c2ccco2)nc2ccccc2c1=O,-24,5,x
CCCOc1ccc(-c2nc(C#N)c(N3CCN(CC)CC3)o2)cc1,-2,4,x
C[C@H](NC(=O)Nc1ccc2c(c1)OCCO2)C(=O)O,-1,-8,x
CCOc1ccc2c3c(c(=O)oc2c1OCC)CCCC3,x,3,x
CCc1ccccc1NC(=O)CSc1nc2c(c(-c3ccco3)c1C#N)CCCC2,40,16,x
COc1cc(C2C(C#N)=C(N)Oc3cc(C)n(CCc4ccccc4)c(=O)c32)cc2c1OCO2 (stereo unspecified),77*,-10,28
COCCN=C1Sc2nc3ccc(C)cc3cc2CN1Cc1ccco1,x,9,x
COc1ccc(CCN2C(=NC(=O)CCC(=O)O)SC3CS(=O)(=O)CC32)cc1 (stereo unspecified),x,1,x
COc1cccc(OCC(=O)Nc2c(C(=O)Nc3ccc(OC)cc3OC)oc3ccccc23)c1,89*,x,93*
Cc1cc(=O)oc2cc(OC(C)C)ccc12,-17,4,x
CC(=O)N(C(C)=O)C1=C(C#N)C2(CCCCC2)Cc2ccccc21,x,7,x
Cc1cc(C)nc(SC2=CS(=O)(=O)c3ccccc32)n1,-19,-14,x
COc1ccc(-c2c(C#N)c(SCC(N)=O)nc3c2CCCC3)cc1,x,-11,x
COc1cc(/C=C\C(=O)OCn2nnc3ccccc3c2=O)cc(OC)c1OC,x,4,x
Clc1ccc(-c2ccc(-c3nn4c(-c5ccco5)nnc4s3)o2)cc1,99*,-9,u
